Laboratory results taken from PubChem BioAssay.
Several values for one entry are separate records, joined by “and”; a condition that tells them apart may be missing. Equal entries are not always repeated. For part of these data: Potency and affinity values are given separately. Where a structure was tested more than once in an assay, its records may differ in their call. Activity calls are given as the source filed them. Unless noted, the rule behind the calls is not given here.

Legend:
[1] = antimalarial activity against Dd2 strain (AID 2302;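 active = growth inhibition above 50% at the single 2 µM test dose, taken to imply half-maximal potency below 2 µM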;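 note: 0% = DMSO untreated growth and 100% = chloroquine plus artemisinin killed control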); details: P. falciparum Dd2 in RBCs, LDH growth readout, 72 h; at 2 µM; stronger effect = higher value
[2] = human hepatoma cell viability loss – ATP luminescence, cytotoxicity control for P. falciparum antimalarial project, primary screen (AID 2303;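 active = inhibition above 50%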;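 note: 0% = DMSO wells and 100% = digitonin-killed cells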); details: HepG2 viability, 24-48 h, at 10 µM, stronger effect = higher value
[3] = target: L-lactate dehydrogenase (Plasmodium falciparum (isolate CDC / Honduras)) (UniProt Q27743); test: PfLDH activity inhibition – cell lysate, 3D7 strain, counter-screen for P. falciparum growth inhibition project (AID 2304);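 note: 0% = vehicle and 100% = reference inhibitor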; details: P. falciparum 3D7 crude extract, LDH APAD/NBT absorbance; at 2 µM; stronger effect = higher value
L-lactate dehydrogenase (Plasmodium falciparum (isolate CDC / Honduras)), sequence (Q27743 whole entry, looked up): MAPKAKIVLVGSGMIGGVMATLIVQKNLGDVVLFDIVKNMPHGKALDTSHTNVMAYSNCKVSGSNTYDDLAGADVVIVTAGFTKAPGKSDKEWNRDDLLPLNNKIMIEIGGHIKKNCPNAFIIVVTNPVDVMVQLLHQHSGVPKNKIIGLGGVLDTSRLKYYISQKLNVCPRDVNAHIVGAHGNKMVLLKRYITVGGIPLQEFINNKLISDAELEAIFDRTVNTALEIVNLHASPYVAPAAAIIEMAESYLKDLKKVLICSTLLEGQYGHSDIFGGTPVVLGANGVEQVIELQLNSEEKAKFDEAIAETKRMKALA

[4] = inhibition of 3D7 malaria parasite growth – strain 3D7 (AID 2306);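 note: 0% = DMSO wells and 100% = chloroquine plus artemisinin control wells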; details: P. falciparum 3D7 erythrocytic growth, LDH absorbance, 72 h; at 2 µM; stronger effect = higher value
[5] = target: Calcium-dependent protein kinase 1 (Plasmodium falciparum (isolate 3D7)) (UniProt P62344); test: PfCDPK1 kinase inhibitors, biochemical, TCAMS library (AID 1159585; cut-off not given, nearly all actives have IC50 up to about 0.98 µM;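 note: inhibitors leave more ATP so luminescence rises with inhibition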); details: recombinant PfCDPK1, Kinase-Glo ATP depletion luminescence
Calcium-dependent protein kinase 1 (Plasmodium falciparum (isolate 3D7)), sequence (P62344 whole entry, looked up): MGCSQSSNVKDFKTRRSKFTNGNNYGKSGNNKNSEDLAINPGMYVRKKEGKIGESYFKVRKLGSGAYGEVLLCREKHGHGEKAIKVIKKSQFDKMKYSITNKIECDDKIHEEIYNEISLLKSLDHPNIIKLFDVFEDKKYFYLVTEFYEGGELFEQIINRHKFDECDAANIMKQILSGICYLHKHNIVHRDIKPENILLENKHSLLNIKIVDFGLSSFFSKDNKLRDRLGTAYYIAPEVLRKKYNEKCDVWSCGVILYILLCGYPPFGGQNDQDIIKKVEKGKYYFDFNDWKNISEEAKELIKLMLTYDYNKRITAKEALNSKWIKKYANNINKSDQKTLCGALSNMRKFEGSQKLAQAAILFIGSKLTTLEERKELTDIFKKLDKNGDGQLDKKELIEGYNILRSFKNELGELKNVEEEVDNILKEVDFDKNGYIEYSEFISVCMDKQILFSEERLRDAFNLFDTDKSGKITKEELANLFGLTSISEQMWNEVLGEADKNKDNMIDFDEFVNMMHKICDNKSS

[6] = target: Plasmodium falciparum protein kinase 6 (PK6, PF3D7_1337100) (UniProt Q8IDW1); test: PfPK6 kinase inhibitors, biochemical, TCAMS library (AID 1159586); details: recombinant PfPK6, Kinase-Glo ATP depletion luminescence
Plasmodium falciparum protein kinase 6 (PK6, PF3D7_1337100), sequence (Q8IDW1 1-305): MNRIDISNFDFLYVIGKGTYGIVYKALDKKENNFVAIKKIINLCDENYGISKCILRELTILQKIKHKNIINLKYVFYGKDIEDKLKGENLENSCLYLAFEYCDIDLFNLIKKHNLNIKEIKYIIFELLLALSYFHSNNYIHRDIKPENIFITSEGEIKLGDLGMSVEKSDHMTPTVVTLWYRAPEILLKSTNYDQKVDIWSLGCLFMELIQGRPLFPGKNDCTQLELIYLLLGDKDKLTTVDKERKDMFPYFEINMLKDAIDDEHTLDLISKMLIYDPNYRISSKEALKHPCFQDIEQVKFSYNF

[7] = target: Protein kinase 7 (PK7), Plasmodium falciparum 3D7 (PF3D7_0213400) (UniProt Q7YTF7); test: inhibition of Plasmodium PK7 catalytic activity – biochemical, TCAMS antimalarial set, Kinase-Glo luminescence (AID 1159587); details: recombinant PfPK7, Kinase-Glo ATP depletion luminescence
Protein kinase 7 (PK7), Plasmodium falciparum 3D7 (PF3D7_0213400), sequence (Q7YTF7 1-343): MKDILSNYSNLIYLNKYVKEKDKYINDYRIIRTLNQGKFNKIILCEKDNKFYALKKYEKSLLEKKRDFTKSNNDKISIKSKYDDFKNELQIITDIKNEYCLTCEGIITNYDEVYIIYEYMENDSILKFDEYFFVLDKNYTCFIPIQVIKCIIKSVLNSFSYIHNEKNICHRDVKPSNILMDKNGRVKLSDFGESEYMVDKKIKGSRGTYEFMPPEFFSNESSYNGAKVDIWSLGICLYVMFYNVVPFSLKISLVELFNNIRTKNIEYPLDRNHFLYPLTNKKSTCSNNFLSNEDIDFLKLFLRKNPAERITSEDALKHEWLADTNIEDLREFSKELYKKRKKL

[8] = target: Calcium-dependent protein kinase 4 (Plasmodium falciparum (isolate 3D7)) (UniProt Q8IBS5); test: PfCDPK4 kinase inhibitors, biochemical, TCAMS library (AID 1159588; cut-off not given, nearly all actives have IC50 up to about 0.91 µM); details: recombinant PfCDPK4, Kinase-Glo ATP depletion luminescence
Calcium-dependent protein kinase 4 (Plasmodium falciparum (isolate 3D7)), sequence (Q8IBS5 whole entry, looked up): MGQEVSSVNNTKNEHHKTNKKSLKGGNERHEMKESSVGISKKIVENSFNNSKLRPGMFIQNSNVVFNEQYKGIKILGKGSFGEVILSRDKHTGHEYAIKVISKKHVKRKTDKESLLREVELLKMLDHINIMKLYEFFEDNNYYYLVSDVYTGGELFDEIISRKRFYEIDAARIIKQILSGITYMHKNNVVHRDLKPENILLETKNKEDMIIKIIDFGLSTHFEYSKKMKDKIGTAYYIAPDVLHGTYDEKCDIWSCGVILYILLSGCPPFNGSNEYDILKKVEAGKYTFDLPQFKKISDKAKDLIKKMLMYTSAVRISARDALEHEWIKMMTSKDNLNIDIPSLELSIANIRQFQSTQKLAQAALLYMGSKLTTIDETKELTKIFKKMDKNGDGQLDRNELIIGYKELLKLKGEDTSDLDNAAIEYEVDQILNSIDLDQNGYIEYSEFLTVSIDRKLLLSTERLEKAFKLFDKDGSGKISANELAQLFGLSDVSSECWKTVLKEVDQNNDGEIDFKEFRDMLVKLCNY

Cc1cc2cc(CNCCc3ccccc3Br)ccc2nc1N
active: growth inhibition [1] 91% | growth inhibition [4] 98%
inactive: inhibition [2] 31% | inhibition [3] -1% | outcome [5] | outcome [6] | outcome [7] | outcome [8]

COc1ccc(CCNCc2ccc3c(C)cc(N)nc3c2)cc1
inactive: inhibition [2] 12% | inhibition [3] 0% | outcome [5] | outcome [6] | outcome [7] | outcome [8]
active: growth inhibition [1] 69% | growth inhibition [4] 101%

CCOc1ccc(Br)cc1/C=C/C(=O)Nc1ccc2c(c1)[C@@H]1CC[C@H]2N1C
inactive: growth inhibition [1] 26% | inhibition [3] -2% | outcome [5] | outcome [6] | outcome [7] | outcome [8]
active: inhibition [2] 60% | growth inhibition [4] 89%

COc1ccc(NC(=S)NC(NC(=O)CF)C(Cl)(Cl)Cl)cc1[N+](=O)[O-] (configuration not stated)
active: inhibition [2] 66% | growth inhibition [4] 97%
inactive: growth inhibition [1] -4% | inhibition [3] 0% | outcome [5] | outcome [6] | outcome [7] | outcome [8]

Cc1cc(N(C)C2CCN(C)CC2)nc(Nc2ccc(Br)cc2)n1
inactive: inhibition [2] -5% | inhibition [3] 2% | outcome [5] | outcome [6] | outcome [7] | outcome [8]
active: growth inhibition [1] 92% | growth inhibition [4] 100%

CC[C@H]1CN2CC[C@H]1C[C@H]2[C@H](O)c1cc(-c2cccc(F)c2)nc2ccc(OC)cc12
inactive: inhibition [2] 34% | inhibition [3] 5% | outcome [5] | outcome [6] | outcome [7] | outcome [8]
active: growth inhibition [1] 97% | growth inhibition [4] 99%

Cc1c(C)c2c(c(C)c1O)CC[C@@](C)(C(=O)NC1CCC(CN3CCC(c4c[nH]c5ccccc45)CC3)CC1)O2 (some centres not stated)
active: growth inhibition [1] 57% | growth inhibition [4] 92%
inactive: inhibition [2] 29% | inhibition [3] -2% | outcome [5] | outcome [6] | outcome [7] | outcome [8]

COc1ccc(C(=O)[C@H]2C[C@@H]2CN2CC=C(c3c[nH]c4ccccc34)CC2)cc1
active: growth inhibition [1] 89% | growth inhibition [4] 95%
inactive: inhibition [2] 12% | inhibition [3] 1% | outcome [5] | outcome [6] | outcome [7] | outcome [8]

COC(C(=O)OCCC1CCCN1C)(c1ccccc1)c1ccccc1 (configuration not stated)
inactive: growth inhibition [1] 9% | inhibition [2] 6% | inhibition [3] 2% | outcome [5] | outcome [6] | outcome [7] | outcome [8]
active: growth inhibition [4] 98%

O=C(NC1CCC(CN2CCC(c3c[nH]c4ccccc34)CC2)CC1)c1csc(-c2ccc(C(F)(F)F)cc2Cl)n1 (configuration not stated)
active: growth inhibition [1] 75% | growth inhibition [4] 99%
inactive: inhibition [2] 32% | inhibition [3] -3% | outcome [5] | outcome [6] | outcome [7] | outcome [8]

CC1CN=C(Nc2ncc(Cl)cc2Cl)N1 (configuration not stated)
inactive: growth inhibition [1] 3% | inhibition [2] 2% | inhibition [3] 7% | outcome [5] | outcome [6] | outcome [7] | outcome [8]
active: growth inhibition [4] 99%

C/C=C1/CN2CC[C@H]1C[C@H]2[C@H](O)c1ccnc2ccc(O)cc12
inactive: growth inhibition [1] 11% | inhibition [2] -2% | inhibition [3] -3% | outcome [5] | outcome [6] | outcome [7] | outcome [8]
active: growth inhibition [4] 99%

O=C(CCc1ccc(Cl)cc1Cl)NC1CCC(CN2CCC(c3c[nH]c4ccccc34)CC2)CC1 (configuration not stated)
active: growth inhibition [4] 97% and 100%
inactive: growth inhibition [1] 4% and 45% | inhibition [2] 33% and 44% | inhibition [3] -4% and 2% | outcome [5] | outcome [6] | outcome [7] | outcome [8]

CCOC(=O)c1ccc(CC(C)NCC(O)c2cccc(C(F)(F)F)c2)cc1 (configuration not stated)
inactive: inhibition [2] 5% | inhibition [3] -9% | outcome [5] | outcome [6] | outcome [7] | outcome [8]
active: growth inhibition [1] 98% | growth inhibition [4] 100%

O=C(/C=C/c1ccc(Cl)c(Cl)c1)NC[C@@H]1CCC[C@H](CN2CCC(c3c[nH]c4ccccc34)CC2)C1
inactive: growth inhibition [1] 43% | inhibition [3] -4% | outcome [5] | outcome [6] | outcome [7] | outcome [8]
active: inhibition [2] 61% | growth inhibition [4] 98%

CN(c1cc(NC(=O)c2cccs2)ccn1)C1CCN(Cc2cccc(C#N)c2)CC1
active: growth inhibition [1] 69% | inhibition [2] 59% | growth inhibition [4] 90%
inactive: inhibition [3] 4% | outcome [5] | outcome [6] | outcome [7] | outcome [8]

COC(=O)C(C)(C)c1ccc(CC(C)NCC(O)c2cccc(C(F)(F)F)c2)cc1 (configuration not stated)
active: growth inhibition [1] 98% | growth inhibition [4] 99%
inactive: inhibition [2] 6% | inhibition [3] -7% | outcome [5] | outcome [6] | outcome [7] | outcome [8]

COC(=O)c1ccc(CC(C)NCC(O)c2ccccc2Cl)cc1 (configuration not stated)
inactive: inhibition [2] 1% | inhibition [3] 1% | outcome [5] | outcome [6] | outcome [7] | outcome [8]
active: growth inhibition [1] 55% | growth inhibition [4] 94%

Cc1[nH]c2c(C)cc(NS(C)(=O)=O)cc2c1C1CCN(CC2CCN(C(=O)/C=C/c3ccc(Cl)c(Cl)c3)CC2)CC1
inactive: inhibition [2] 33% | inhibition [3] 1% | outcome [5] | outcome [6] | outcome [7] | outcome [8]
active: growth inhibition [1] 99% | growth inhibition [4] 100%

O=P(O)(O)Oc1c(Br)cc(Br)cc1-c1cc(Br)cc(Br)c1O
inactive: growth inhibition [1] -2% | inhibition [2] 10% | inhibition [3] -4% | outcome [5] | outcome [6] | outcome [7] | outcome [8]
active: growth inhibition [4] 97%

C/C=C1/CN2CC[C@H]1C[C@H]2[C@H](O)c1ccnc2ccc(OC)cc12
active: growth inhibition [4] 99%
inactive: growth inhibition [1] 45% | inhibition [2] -16% | inhibition [3] 0% | outcome [5] | outcome [6] | outcome [7] | outcome [8]

O=C(C=Cc1ccccc1O)N1CCC(CN2CCC(c3c[nH]c4ccccc34)CC2)CC1
active: growth inhibition [4] 98%
inactive: growth inhibition [1] 43% | inhibition [2] 27% | inhibition [3] -1% | outcome [5] | outcome [6] | outcome [7] | outcome [8]

CCCc1c(C(=O)NC2CCC(CN3CCC(c4c[nH]c5ccccc45)CC3)CC2)cnn1-c1c(Cl)cc(Cl)cc1Cl (configuration not stated)
active: growth inhibition [4] 100%
inactive: growth inhibition [1] 49% | inhibition [2] 41% | inhibition [3] -5% | outcome [5] | outcome [6] | outcome [7] | outcome [8]

Cc1ccc(CC(C)NCC(O)c2cccc(Br)c2)cc1 (configuration not stated)
inactive: inhibition [2] 7% | inhibition [3] 3% | outcome [5] | outcome [6] | outcome [7] | outcome [8]
active: growth inhibition [1] 97% | growth inhibition [4] 99%

COc1cccc(C2(C)CCN(CCCCNC(=O)c3ccc(NC(=O)c4ccc(Cl)cc4)cc3)CC2)c1
active: growth inhibition [1] 72% | growth inhibition [4] 97%
inactive: inhibition [2] 19% | inhibition [3] 8% | outcome [5] | outcome [6] | outcome [7] | outcome [8]

N[C@@H](CCN1CCC(c2cccc(O)c2)CC1)Cc1ccc(F)c(F)c1
active: growth inhibition [4] 92%
inactive: growth inhibition [1] 0% | inhibition [2] 25% | inhibition [3] -3% | outcome [5] | outcome [6] | outcome [7] | outcome [8]

CC(C)CNCc1ccc(-c2cccc(CN(C(=O)Nc3ccccc3)C3CCN(Cc4ccccc4)CC3)c2)cc1
active: growth inhibition [1] 95% | growth inhibition [4] 101%
inactive: inhibition [2] 48% | inhibition [3] 4% | outcome [5] | outcome [6] | outcome [7] | outcome [8]

CC[C@H]1C[N+]2([O-])CC[C@@H]1C[C@H]2[C@H](O)c1cc(-c2ccccc2)nc2ccc(OC)cc12
active: growth inhibition [1] 97% | growth inhibition [4] 99%
inactive: inhibition [2] -11% | inhibition [3] 0% | outcome [5] | outcome [6] | outcome [7] | outcome [8]

O=C(CNC1CCCCC1)c1ccc(O)c(O)c1
inactive: inhibition [3] 4% | outcome [5] | outcome [6] | outcome [7] | outcome [8]
active: growth inhibition [1] 99% | inhibition [2] 61% | growth inhibition [4] 102%

COc1coc(C(=O)NC2CCN(CC3(c4ccc(Cl)cc4)CCC3)CC2)c1OC
inactive: inhibition [2] 2% | inhibition [3] -3% | outcome [5] | outcome [6] | outcome [7] | outcome [8]
active: growth inhibition [1] 96% | growth inhibition [4] 96%

CC(=O)Nc1ccc2[nH]cc(C3CCN(CC4CCC(NC(=O)/C=C/c5ccc(Cl)c(Cl)c5)CC4)CC3)c2c1 (configuration not stated)
active: growth inhibition [1] 99% and 59% | growth inhibition [4] 90% and 100%
inactive: inhibition [2] 18% and 10% | inhibition [3] 2% and 6% | outcome [5] | outcome [6] | outcome [7] | outcome [8]

CC[C@H]1CN2CC[C@H]1C[C@H]2[C@H](O)c1cc(N2CCC3CCCCC3C2)nc2ccc(OC)cc12 (some centres not stated)
inactive: inhibition [3] -4% | outcome [5] | outcome [6] | outcome [7] | outcome [8]
active: growth inhibition [1] 99% | inhibition [2] 50% | growth inhibition [4] 100%

O=C(NC1CCC(CN2CCC(c3c[nH]c4ccccc34)CC2)CC1)c1cc2ccccc2s1 (configuration not stated)
active: growth inhibition [4] 98% and 101%
inactive: inhibition [2] 44% | inhibition [3] 4% and 5% | outcome [5] | outcome [6] | outcome [7] | outcome [8]
43% (inactive) and 68% (active): growth inhibition [1]

COc1ccc(CN2CCN(CCOC(c3ccc(F)cc3)c3ccc(F)cc3)CC2)c(O)c1
inactive: inhibition [2] 6% | inhibition [3] -6% | outcome [5] | outcome [6] | outcome [7] | outcome [8]
active: growth inhibition [1] 97% | growth inhibition [4] 97%

CNC(=O)c1ccc2[nH]cc(C3CCN(CC4CCC(NC(=O)/C=C/c5ccccc5Cl)CC4)CC3)c2c1 (configuration not stated)
inactive: growth inhibition [1] 19% | inhibition [2] 12% | inhibition [3] 3% | outcome [5] | outcome [6] | outcome [7] | outcome [8]
active: growth inhibition [4] 100%

S=C(Nc1ccc2c(c1)OCCO2)NC1CCC(CN2CCC(c3c[nH]c4ccccc34)CC2)CC1 (configuration not stated)
active: growth inhibition [4] 96% and 92%
inactive: growth inhibition [1] 7% and 1% | inhibition [2] 31% and 32% | inhibition [3] -8% and -1% | outcome [5] | outcome [6] | outcome [7] | outcome [8]

CCCN(CC(=O)NCCc1ccccc1)c1ccc(C#N)c2ccccc12
inactive: growth inhibition [1] 39% | inhibition [2] 8% | inhibition [3] -5% | outcome [5] | outcome [6] | outcome [7] | outcome [8]
active: growth inhibition [4] 92%

CN1CCC(O)(c2ccc(Br)cc2)C(C(O)c2ccc(Br)cc2)C1 (configuration not stated)
inactive: inhibition [2] 28% | inhibition [3] -5% | outcome [5] | outcome [6] | outcome [7] | outcome [8]
active: growth inhibition [1] 99% | growth inhibition [4] 98%

CC(C)CCNC(=O)c1cc(C(=O)c2cc(F)ccc2O)cn(CCC(C)C)c1=O
active: growth inhibition [4] 100%
inactive: growth inhibition [1] 45% | inhibition [2] 14% | inhibition [3] -1% | outcome [5] | outcome [6] | outcome [7] | outcome [8]
